KB-V1 MDR tox = kills drug-selected multidrug resistant KB-V1 cells; Potency, µM (top dose mostly 46.1 µM), hits mostly cytotoxic; actives 3.4% (n = 400,000); AID 1347076; KB-V1 MDR cells viability, CellTiter-Glo, 72 h; note: nearly all actives have a fitted effect of over 60% in size
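qHTS viability screen in drug-selected KB-V1 MDR cells: 72 h compound treatment at 37 degrees C, ATP luminescence end point.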
HT1080-NT tox = kills 2HG-producing HT-1080-NT fibrosarcoma cells; HT-1080-NT fibrosarcoma viability, CellTiter-Glo ATP luminescence, 48 h; Potency, µM (titrated, usually from 46.1 µM), for inactives: top-dose activity, negative = less viability, actives largely listed as cytotoxic; actives 1.6% (n = 360,000); AID 686970;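 note: NT is the 2HG producing partner of a matched IDH1 knockdown line; 0% = DMSO-treated cells and -100% = media-only wells without cells; nearly all actives have a fitted effect of over 55% in size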
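Read-out is CellTiter-Glo luminescence after 10 minutes at room temperature, following 48 hours' compound treatment of HT-1080-NT cells (750 cells/well, RPMI, 5% FBS, 37 degrees C).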
DT40 TDP1 no CPT = qHTS for Inhibitors of human tyrosyl-DNA phosphodiesterase 1 (TDP1): qHTS in cells in absence of CPT; DT40 Tdp1-/- hTDP1 cells, no CPT, ATP luminescence, 48 h; Potency, µM (highest dose often 46.2 µM), inactives show top-dose activity change, negative = growth inhibition, most hits filed as inhibitors; actives 15% (n = 420,000); AID 686978, 2013; note: nearly all actives have a fitted effect of over 55% in size
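Stably hTDP1-transfected Tdp1-null chicken DT40 cells were treated with library compounds minus camptothecin and grown for at least 48 hr at 37 °C, after which cellular ATP was quantified by luminescence.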
TDP1 cell CPT = DT40-hTDP1 cell growth loss with CPT; chicken DT40 Tdp1-/-;hTDP1 cells + 20 nM CPT, ATP luminescence, 48 h; Potency, µM (titrated, usually from 46.2 µM), without a hit: top-dose activity change, negative = growth inhibition, most hits filed as inhibitors; actives 12% (n = 420,000); AID 686979; note: nearly all actives have a fitted effect of over 55% in size
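Chicken DT40 Tdp1-/- cells complemented with human TDP1, 400 cells/well, exposed to compounds plus 20 nM camptothecin for at least 48 h at 37 C; viability read as ATP content by CellTiter-Glo luminescence.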
KB-3-1 tox = KB-3-1 parental cell cytotoxicity; AID 1347075; KB-3-1 viability, CellTiter-Glo ATP luminescence, 72 h; Potency, µM (top dose mostly 46.1 µM), hits mostly cytotoxic; actives 1.4% (n = 400,000); note: nearly all actives have a fitted effect of over 60% in size
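Parental KB-3-1 adenocarcinoma cells in phenol-red-free DMEM with 10% FBS were pin-treated with compounds at several concentrations, incubated 72 h at 37 °C, and viability read by CellTiter-Glo luminescence; concentration-effect curves were fitted after normalization.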
HT1080 IDH1KD tx = toxicity to HT-1080 IDH1 knockdown cells (counter line); actives 2% (n = 360,000); AID 686971; Potency, µM (top dose mostly 46.1 µM), inactives show top-dose activity, negative = toxicity, hits mostly cytotoxic; HT-1080 IDH1 knockdown viability, ATP luminescence, 48 h;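 note: 0% = DMSO wells and -100% = cell-free medium wells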
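IDH1KD HT-1080 cells, 750/well, RPMI + 5% FBS; compound pinned after 2 h settling; 48 h, 37 °C; CellTiter-Glo luminescence; % activity normalised to DMSO and no-cell wells; curves fitted, classed by r2 and efficacy.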
Starred values were filed as active, the others as inactive; i = inactive; ? = inconclusive; . = no result given; [ ] = remark or other dose. Rows were chosen to be rich in hits. Some 19% of all compounds tested hit in one or more screens of this group. Calls come from the whole dose curve; as a rule, active = well fitted curve in the direction sought with a large enough effect; inconclusive = small, poorly fitted or top-dose-only effect, or another doubt; inactive = no such curve, though single readings can be large; an effect the other way counts as inactive or inconclusive. Unless noted, % is set by controls: 0 for no effect and ±100 for the full control effect; potency is the fitted concentration of half-maximal effect.

SMILES	KB-V1 MDR tox	HT1080-NT tox	DT40 TDP1 no CPT	TDP1 cell CPT	KB-3-1 tox	HT1080 IDH1KD tx
CC1=C(C(=O)OC2CCCCCC2)C(c2cccc(Cl)c2)CC(=O)N1 (centres undefined)	i	.	18µM*	18µM*	?	.
NC(=O)CC(NC(=O)c1ccc(Br)cc1)c1ccc(NC2CCCCCC2)c([N+](=O)[O-])c1 (centres undefined)	i	12%	16µM*	16µM*	?	-1%
COc1cc(OC)c(OC)cc1CN1CCCC(c2[nH]ncc2-c2cccc(C(F)(F)F)c2)C1 (centres undefined)	.	.	23µM*	?	.	.
NC(=O)c1ccsc1NC(=O)c1coc2ccccc2c1=O	i	-2%	29µM*	?	i	-15%
O=C(COC(=O)CC1c2ccccc2CCN1S(=O)(=O)c1ccccc1)Nc1ccccc1 (centres undefined)	?	-2%	21µM*	?	i	-1%
CCn1c(=N)n(CC(O)COc2cccc(C)c2)c2ccccc21 (centres undefined)	?	?	9.2µM*	15µM*	?	?
CC(C)(C)c1ccc(OCCNC(=O)Cc2ccc(F)cc2)cc1	?	8%	?	?	i	-5%
N=C1C(c2nc(-c3ccc(F)cc3)cs2)=C(O)CN1Cc1ccc(Cl)cc1	i	?	-12%	-7%	i	?
CCCCCCCCN1C(=O)[C@H](CC(=O)NCc2ccccc2)C[C@@]2(C(=O)OCC)CCC=C12	?	?	?	?	i	-28%
Cc1c(C(=S)Nc2ccccc2)cnn1-c1ccc([N+](=O)[O-])cc1	18µM*	-25%	?	16µM*	?	-30%
Cc1ccc(S(=O)(=O)N2CCCCC2)cc1NC(=O)CSc1nc(N)cc(=O)[nH]1	i	0%	-16%	2%	i	5%
O=c1c2c(nc3c(-c4ccc(Cl)cc4)c[nH]n13)CCC2	4.6µM*	-21%	4.6µM*	2.3µM*	?	?
CC1(c2ccc(OC(F)F)cc2)NC(=O)N(CC(=O)Nc2ccc(OC(F)F)cc2)C1=O (centres undefined)	i	?	?	?	i	-28%
Cc1ccccc1NC(=O)C1CCCN1S(=O)(=O)c1ccccc1C(F)(F)F (centres undefined)	.	-3%	?	?	.	-7%
COc1cc2nc(N(CCCN(C)C)C(=O)c3ccc(S(=O)(=O)N4CCc5ccccc5C4)cc3)sc2cc1OC	i	-1%	?	?	i	-2%
Cc1ccccc1Cn1c(=N)n(CC(O)c2ccco2)c2ccccc21 (centres undefined)	?	?	15µM*	18µM*	i	?
COc1ccc(CNC(=O)c2ccc3c(c2)N=C(C)c2c(C)ccc(C)c2S3)cc1	1.8µM*	.	.	.	4.6µM*	.
CCOc1ccc(-c2cc(CCCC(=O)NCCc3ccc(OCC)c(OCC)c3)no2)cc1	i	.	?	?	i	.
COc1cc(CN2C[C@@H](CO)O[C@@H](n3cnc4c(N5CCCC5)ncnc43)C2)cc(OC)c1OC	i	?	-20%	-7%	i	0%
CCOC(=O)c1cnc2c(C)c(Cl)ccc2c1N1CCN(CC)CC1	i	15µM*	?	?	i	15µM*
c1cnc2c(C3NCCc4c3[nH]c3ccccc43)cccc2c1 (centres undefined)	?	-6%	?	?	i	-14%
Cc1nc(SCC(=O)Nc2ccc(S(=O)(=O)N3CCOCC3)cc2)c2c(C)c(C)sc2n1	i	-9%	?	26µM*	5.8µM*	?
Cc1cc(-c2ccccc2)cc(=O)[nH]1	i	11%	-3%	-1%	i	6%
COc1ccc(NC(=O)c2sc3nc(C)c(C(=O)Nc4ccc(C)cc4C)c(-c4sccc4C)c3c2N)cc1	i	.	-20%	5%	i	.
O=C(Nc1cc(F)ccc1F)c1ccc(-n2cncn2)c([N+](=O)[O-])c1	i	1%	-2%	-22%	i	16%
SMILES	KB-V1 MDR tox	HT1080-NT tox	DT40 TDP1 no CPT	TDP1 cell CPT	KB-3-1 tox	HT1080 IDH1KD tx
COC(=O)C1CCN(Cc2ccc3c(c2)CN(C(=O)c2sc(C)nc2C)CCO3)CC1	.	.	-15%	-8%[9.04 µM]	.	.
Cc1nc(C(F)(F)F)ccc1C(=O)N1CCC1(C)C(=O)NS(=O)(=O)c1c(C)noc1C (centres undefined)	i	19%	7%	-3%	i	?
O=C(CCS(=O)(=O)c1ccccc1)Nc1nc2ccc(F)cc2s1	i	-15%	13µM*	12µM*	?	-10%
Cc1cccc(NC(NC(=O)c2ccccc2[N+](=O)[O-])C(Cl)(Cl)Cl)c1 (centres undefined)	23µM*	10%	?	-29%	i	0%
CC(C)CN(CCCNC(=O)c1cn(C)c2ccc(S(=O)(=O)N(C)C3CCCCC3)cc2c1=O)CC(C)C	i	.	0%	8%	i	.
COc1ccccc1CCn1c(=O)c(-c2cc(F)cc(F)c2)nc2cncnc21	.	.	-4%	-9%	.	.
Cc1ccc(C)c(NC(=O)COC(=O)CC2c3ccccc3CCN2S(=O)(=O)c2ccc(F)cc2)c1 (centres undefined)	21µM*	-4%	?	-14%	i	-22%
COc1ccc(S(=O)(=O)NC2CC(=O)N(c3ccccc3)C2)cc1C (centres undefined)	i	-4%	-15%	-17%	i	0%
CN(C)c1ccc(C(CNC(=O)c2ccccc2)N2CCc3ccccc32)cc1 (centres undefined)	i	.	15µM*	7.3µM*	i	.
CSc1ccc(CN(C)Cc2nc3cc(C(F)(F)F)ccc3c(=O)[nH]2)cc1	23µM*	-1%	?	?	i	-2%
COc1ccc(-c2cc(C(F)(F)F)nc(S(C)(=O)=O)n2)cc1	?	18µM*	3.3µM*	2.6µM*	?	?
CCOC(=O)/C(C#N)=C/c1c(OCC)n(CC)c2ccccc12	7.3µM*	4%	?	?	i	-1%
CCN1CCN(CCNC(=O)c2ccc(/C=C3/Sc4ccccc4N(Cc4ccccc4C)C3=O)cc2)CC1	i	15µM*	?	?	?	21µM*
Cn1nc(C(=O)Nc2nc(-c3ccc(F)cc3)cs2)ccc1=O	i	-20%	6.5µM*	?	i	-10%
CCCCCNC(=O)C(c1ccccc1)n1c(=O)c(-c2cc3ccccc3[nH]2)nc2ccccc21 (centres undefined)	?	?	?	?	?	-29%
Oc1ccc(C(c2nnnn2C2CCCC2)N2CCc3ccccc3C2)cc1 (centres undefined)	i	0%	21µM*	?	i	1%
CCCN1CCN(S(=O)(=O)c2ccc3c(c2)OCCO3)CC1	i	19%	-29%	-10%	i	-2%
